Compound activity (PubChem)
The entries come from a sample that favours hits as a whole.
PD-1 reverse act: reversal of PD-1 mediated T-cell inhibition | 29,000 tested, under 10 active | primary human CD4 T cells, PD-L1 beads, CellTiter-Glo 96 h | activation, % (test concentration not listed); call rule not given here;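 further: 0% = median vehicle wells and 100% = positive control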
STK33 kin inh: blocks human STK33 kinase activity; ADP-Glo luminescence, MBP substrate; Q9BYT3; 0.44% of 27,000 active; inhibition, % at 12.5 µM; in the data active means inhibition above about 20%
Target sequence (Q9BYT3 whole entry, looked up): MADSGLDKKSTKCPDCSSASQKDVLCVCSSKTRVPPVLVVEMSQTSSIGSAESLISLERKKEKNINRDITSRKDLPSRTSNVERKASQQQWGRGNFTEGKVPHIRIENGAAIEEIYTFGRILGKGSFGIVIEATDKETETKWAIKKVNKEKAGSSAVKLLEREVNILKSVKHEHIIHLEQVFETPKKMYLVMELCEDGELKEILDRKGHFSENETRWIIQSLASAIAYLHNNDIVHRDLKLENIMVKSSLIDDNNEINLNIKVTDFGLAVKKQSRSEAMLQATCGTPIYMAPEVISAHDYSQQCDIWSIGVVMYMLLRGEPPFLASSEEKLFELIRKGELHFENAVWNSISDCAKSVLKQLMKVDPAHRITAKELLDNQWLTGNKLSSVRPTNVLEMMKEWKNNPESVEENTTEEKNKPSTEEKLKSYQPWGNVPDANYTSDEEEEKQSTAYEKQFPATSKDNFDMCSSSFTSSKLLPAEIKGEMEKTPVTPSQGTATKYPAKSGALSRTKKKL
NOMO-1 viab: STK33 inhibitor candidate reducing NOMO-1 cell viability; inhibition, % (no concentration beside the values); 7.5% of 37,000 active; NOMO-1 AML viability, CellTiter-Glo luminescence, 72 h; in the data active means inhibition above about 80%
Active calls of the source: *; ? = inconclusive; . = no result shown.

SMILES | PD-1 reverse act | STK33 kin inh | NOMO-1 viab
O=C(CSc1n[nH]c(-c2ccccc2Cl)n1)Nc1ccccc1F | . | 1.0 | 19.1
COc1ccc(CC(=O)Nc2ccc(NC(=O)c3ccco3)cc2)cc1OC | -6.5 | 4.9 | 113.7*
Cn1c(SCC(=O)n2c3c(c4ccccc42)CCCC3)nnc1-c1ccccc1 | 0.8 | 9.7 | 5.0
CCOC(=O)c1c(/N=C/c2ccc(N(C)C)cc2)sc(C)c1C | -0.2 | . | 20.8
O=C(O)COc1ccc(Cl)cc1C1C2=C(CCCC2=O)NC2=C1C(=O)CCC2 | 1.3 | -2.2 | -9.3
COc1ccccc1C(=O)N(Cc1nnc2c3ccccc3c(C)nn12)c1ccccc1 | . | -1.2 | 12.3
Nc1ccc(OCC(O)C[n+]2ccccc2)cc1 (centres undefined) | 0.2 | . | 2.1
CO[C@@]12[C@H](COC(N)=O)C3=C(C(=O)C(C)=C(N)C3=O)N1C[C@@H]1N[C@@H]12 | -30.4 | 0.6 | 142.1*
COc1ccc(/C=N/n2c(=O)c3c(ncn3/N=C/c3ccc(OC)cc3)n(C)c2=O)cc1 | 0.0 | . | 10.9
CC(C)(C)C(/C=C/c1ccc(Cl)cc1Cl)n1nnnc1C(C)(C)N1CCOCC1 (centres undefined) | -0.6 | . | 25.8
C[C@@H]1CN([C@H](C)CO)C(=O)c2cc(NC(=O)Nc3ccc4c(c3)OCO4)ccc2O[C@H]1CN(C)C(=O)Nc1ccc(C(F)(F)F)cc1 | -0.2 | . | 23.2
O=C(CSc1n[nH]c(-c2ccco2)n1)N1c2ccccc2Sc2ccccc21 | . | -1.6 | 32.7
COc1ccc(NC(=O)Nc2ccc3c(c2)C(=O)N([C@@H](C)CO)C[C@@H](C)[C@@H](CN(C)Cc2ccc(-c4ccccc4)cc2)O3)cc1 | -6.0 | 4.1 | 115.8*
Cc1ccc(-c2nc3ccccc3s2)cc1NC(=O)COc1cccc(C)c1C | 1.5 | 2.8 | 89.3*
C[C@@H]1CN([C@H](C)CO)C(=O)c2cc(NC(=O)Nc3cccc4ccccc34)ccc2O[C@H]1CN(C)Cc1ccc(-c2ccccc2)cc1 | -5.2 | . | 118.1*
CCOC(=O)c1nc2ccccc2c(=O)n1/N=C/c1cc(Cl)cc(Cl)c1O | 0.4 | . | 101.4*
CO[C@H]1O[C@H](COC(=O)c2ccccc2)[C@@H](O)[C@H](O)[C@H]1OC(=O)c1ccccc1 | 0.5 | 0.4 | -11.6
CCn1c(SCC(=O)c2ccccc2)nnc1-c1cccnc1 | . | 3.3 | -0.9
COc1ccc(CCNC(=O)CSc2nc3ccccc3nc2N2CCCC2)cc1OC | -0.1 | . | 35.3
C[C@@H]1CN([C@@H](C)CO)C(=O)c2cc(NC(=O)Nc3ccc(F)cc3)ccc2O[C@@H]1CN(C)C(=O)Nc1cccc2ccccc12 | . | . | 69.3
Cc1ccc(C(C)C)c(OCc2ccc(N)cc2)c1 | -0.6 | . | 10.8
COC(=O)COc1cc(Cl)c(C2NC(=S)NC(c3ccccc3)=C2C(C)=O)cc1OC (centres undefined) | . | -4.6 | 117.2*
O=C(O)/C=C/CCCCCCCC(=O)O | 1.4 | -0.8 | 10.6
C[C@@H]1CN([C@@H](C)CO)C(=O)c2cccc(NC(=O)c3cnccn3)c2O[C@@H]1CN(C)Cc1ccc(C(=O)Nc2ccccc2N)cc1 | -3.1 | . | 128.7*
COC(=O)COc1cccc(NC(=O)c2ccccc2)c1 | -1.6 | -4.5 | 121.7*
SMILES | PD-1 reverse act | STK33 kin inh | NOMO-1 viab
O=C1CCCC(Cn2cncn2)C1 (centres undefined) | -0.1 | . | 4.9
O=C1c2c(O)ccc(O)c2C(=O)c2c(NCCNCCO)ccc(NCCNCCO)c21 | . | 58.4* | 120.1*
C[C@H](CO)N1C[C@H](C)[C@H](CN(C)Cc2ccc(Oc3ccccc3)cc2)Oc2ccc(NC(=O)Cc3ccccc3)cc2C1=O | . | . | 68.9
O=C(N=S1CCN(C(=O)c2ccc(Cl)cc2)CC1)c1ccc(Cl)cc1 | -1.0 | . | 17.6
CC(Oc1ccc(Cl)cc1Cl)C(=O)Nc1cccc(-c2nnc(-c3ccccc3)o2)c1 (centres undefined) | 3.9 | 3.1 | 34.5
CCOC(=O)C1CCN(C(c2cccc(Cl)c2)c2c(NC(C)=O)sc3c2CCCC3)CC1 (centres undefined) | -0.2 | . | 109.1*
O=c1oc(-c2cccnc2)nc2sc3c(c12)CCCCC3 | -0.1 | . | 21.5
Cc1ccc(NC(=O)COc2ccccc2)c(NC(=O)C2CC2)c1 | . | 2.7 | -7.3
O=C1CC(O)[C@H]2[C@@H]3N1c1ccccc1[C@@]31CCN3C/C(=C/CO)[C@@H]2C[C@H]31 (some centres undefined) | . | -3.5 | .
CC(=O)N1c2ccccc2C(C)(c2ccccc2)CC1(C)C (centres undefined) | -1.4 | . | ?
CCOC(=O)C(C)Oc1ccc2c(-c3ccccc3)cc(=O)oc2c1 (centres undefined) | -0.8 | . | 109.0*
COc1ccc(C(NC(C)=O)c2c(O)ccc3ccccc23)cc1OC (centres undefined) | 1.2 | 2.3 | -20.5
C=C[C@@]1(C)C[C@H](O)[C@@H]2[C@@H](OC(O)[C@H]2C)[C@@H]1C(=C)C (some centres undefined) | . | 2.4 | .
O=C(Nc1ccc(F)cc1)c1cnccc1C(F)(F)F | 0.8 | . | 11.2
COC(=O)c1ccccc1NC(=O)CSc1nc2c(cc1C#N)CCCCC2 | 1.6 | ? | -14.5
Cn1c(SCC(=O)Nc2ccc(Br)cc2Cl)nnc1-c1cccc([N+](=O)[O-])c1 | . | -4.5 | -1.2
COC(=O)C1=C(N)C(C(=O)OC)=c2s/c(=C/c3ccccc3)c(=O)n2C1c1ccccc1 (centres undefined) | 5.1 | -0.6 | 30.0
CCn1c(SCC(=O)Nc2cc(C)ccc2OC)nnc1-c1ccc(Cl)cc1 | -0.6 | 7.6 | 8.4
C[C@H]1CN([C@@H](C)CO)C(=O)Cc2cc(NC(=O)Nc3ccc(F)cc3)ccc2O[C@@H]1CN(C)CC1CCCCC1 | 1.1 | -0.1 | 98.7*
N#CC(=C1SCCCCS1)S(=O)(=O)c1ccc(Cl)cc1 | 2.4 | . | 29.5
Nc1ncnc(NCc2cccnc2)c1[N+](=O)[O-] | 0.2 | 2.7 | 4.4
C[C@@H]1CN([C@H](C)CO)C(=O)Cc2cc(NC(=O)Cc3ccccc3)ccc2O[C@H]1CN(C)Cc1ccc2c(c1)OCO2 | 0.0 | -1.3 | 7.2
Cc1ccc(NS(=O)(=O)c2cc(C(=O)O)ccc2Br)cc1 | 1.0 | -4.3 | 20.7
C[C@H]1CN([C@@H](C)CO)C(=O)c2cc(NC(=O)Nc3cccc4ccccc34)ccc2O[C@@H]1CN(C)Cc1ccc(Oc2ccccc2)cc1 | -4.4 | . | 121.2*
CCn1c(NCc2ccccc2O)nc2ccccc21 | . | -4.7 | 12.9
SMILES | PD-1 reverse act | STK33 kin inh | NOMO-1 viab
N#Cc1ccc(C(=O)Cn2cc(C(F)(F)F)ccc2=O)cc1 | 0.6 | -2.6 | 9.5
CCn1c(SCC(=O)Nc2cc(C(F)(F)F)ccc2Cl)nnc1-c1ccccc1F | 1.0 | -3.6 | 20.1
Cc1nnc(SCC(=O)c2ccc3c(c2)OCCO3)s1 | -0.2 | 4.4 | 12.7
CC1=C(C#N)C(c2cc(F)ccc2F)C(C(=O)OCc2ccccc2)=C(N)O1 (centres undefined) | -1.4 | . | 73.8
CCn1c(SCC(=O)Nc2cccc(C)c2C)nnc1-c1cccs1 | -0.5 | -0.1 | 27.2
c1ccc(CN(CCN(Cc2ccccn2)Cc2ccccn2)Cc2ccccn2)nc1 | -51.1 | -0.1 | 98.4*
